Consider 91 compounds from PubChem BioAssay AID588850 (Sanford-Burnham Center for Chemical Genomics, 2011).

Screen size: about 360,000 compounds; about 3,100 (0.86%) were called active.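 The calls were made as follows: active = at least 50% inhibition at 5 µM, scaled per plate between neutral and stimulator controls; inactive = the rest.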 For the sample, actives were picked, then their nearest neighbours and some compounds at random.

The experiment in a line: inhibitors of PAF-induced NF-kB signaling, primary screen, cell-based, GFP fluorescence, uHTS (AID 588850).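 Also: PAF is a Pseudomonas aeruginosa culture filtrate used as stimulus; plate controls were PAF-stimulated DMSO wells for no effect and unstimulated DMSO wells for full effect.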 The conditions noted are these: KKLEB NF-kB-GFP reporter, GFP fluorescence overnight, at 5 µM, stronger effect = higher value.
The inhibition is the change of the read-out against control, counted positive when it falls. On to `O=C(Nc1cccc2ccccc12)c1[nH]c(-c2ccccc2)c2c1C(=O)N(C1CC1)C2=O`, for which the inhibition was 63.7% (active).
For `CCOC(=O)C(=Cc1ccccc1OC)C(=O)OCC` the value was 26.4% (inactive); for `O=C(Nc1nnc(Cc2ccc(Cl)cc2)s1)c1cccnc1`, 2.8% (inactive); for `COc1ccc(-c2ccc(CN3C(CC(C)C)C(=O)N(Cc4cn(CC5CCCCC5)nn4)CCS3(=O)=O)cc2)cc1` (stereo unspecified), 41.4% (inactive).
With `Cc1ccc2c(c1)N(CC(=O)N1CCCc3ccccc31)C(=O)C(C)O2` (stereo unspecified) the figure was 7.2% (inactive); with `Cn1cnnc1SCC(=O)Nc1ccc(N2CCOCC2)cc1`, -8.2% (inactive).
For `O=C1C(Cl)=C(Oc2ccccc2)C(=O)c2ccccc21` the value was 59.1% (active); for `Clc1ccc(Cn2ncc3c(NCc4cccnc4)ncnc32)cc1`, -7.9% (inactive); for `CC(C)CC1(C(=O)NCc2ccccn2)C=CCN1C(=O)c1ccccc1` (stereo unspecified), -3.1% (inactive).
For `CCCNC(=O)c1c(Cl)cnn1-c1ccc(C)cc1`, the inhibition was 9.5% (inactive).
With `Oc1c(C(c2cccs2)N2CCN(c3ccc(F)cc3)CC2)sc2ncnn12` (stereo unspecified) the figure was 17.4% (inactive); with `CCOC(=O)N1CCN(S(=O)(=O)c2ccc3c(c2)C(C)C(=O)N3)CC1` (stereo unspecified), -4% (inactive).
As to `CC(=O)c1cccc(-c2cnc3c(NC=O)cc(-c4ccc(N5CCN(C)CC5)cc4)cn23)c1`, the inhibition was 22.9% (inactive).
For `CN(C(=O)CC1C(=O)NCCN1Cc1ccc2ccccc2c1)C1CCOCC1` (stereo unspecified) the value was 15.4% (inactive); for `O=C(Nc1ccncc1)c1c(F)cccc1F`, 81.6% (active); for `Cc1cn([C@H]2C[C@H](O)[C@@H](CNC(=O)[C@H](N)Cc3cccnc3)O2)c(=O)[nH]c1=O`, -3.6% (inactive).
With `CCC12CN3CC(CC)(CN(C1)C31C(=O)N(C)c3ccc(C)cc31)C2=O` (stereo unspecified) the figure was 8.9% (inactive).
`O=C(O)Cc1ccc(NCc2ccccc2Cl)cc1`: the inhibition is -14.4% (inactive).
With `N#Cc1c(N)nc2c3c(sc(=N)c2c1N)NC(=O)CC3c1ccccc1Cl` (stereo unspecified), the inhibition is -8.3% (inactive).
For `CCCCN(C)c1ccc([N+](=O)[O-])cc1` the value was -12.3% (inactive); for `COc1cccc(CC(=O)N2CCCC(CCC(=O)N3CCN(c4ccccn4)CC3)C2)c1` (stereo unspecified), 12.7% (inactive).
With `C/C(=N/NC(=O)C1COc2ccccc2O1)c1ccco1` (stereo unspecified) the figure was 17.3% (inactive); with `CCc1ccc(N(CC(=O)NCc2cccnc2)S(=O)(=O)c2ccccc2)cc1`, -37.4% (inactive).
For `Nc1ccc(S(=O)(=O)Nc2nccc(/C=C/c3ccc(Br)s3)n2)cc1` the value was 14.6% (inactive); for `O=C(NC(Nc1nc2ccc([N+](=O)[O-])cc2s1)(C(F)(F)F)C(F)(F)F)c1ccccc1`, 74.8% (active).
Take `COc1ccc(C(C#N)=C2C=CC(=NO)c3ccccc32)cc1`: the inhibition was 84.7% (active).
For `S=c1[nH]nc(-c2ccco2)n1/N=C/c1ccc(Br)s1` the value was 5.5% (inactive).
For `CC(=O)NS(=O)(=O)c1ccccc1` the value was 10.6% (inactive); for `COc1cccc(-c2nn(-c3ccccc3)cc2/C=C(\C#N)C(=O)NCCCn2ccnc2)c1`, -21.2% (inactive).
Regarding `COc1cccc(N2CCN(CC(=O)Nc3ccnn3C3CCCC3)CC2)c1`, the inhibition is -19% (inactive).
With `CN(C)C(=O)Cn1c(=O)n(S(=O)(=O)c2ccccc2)c2ccccc21` the figure was 5.9% (inactive).
For `Cc1nc(C(F)(F)F)ccc1C(=O)N1CCC1(C)C(=O)NS(=O)(=O)c1ccc(F)cc1F` (stereo unspecified) the value was 0.2% (inactive).
With `O=C(Nc1cccc2ccccc12)c1onc2c1CCCC2`, the inhibition was -10.2% (inactive).
As to `O=C(NCc1nnc(SCC(=O)N2CCC(Cc3ccccc3)CC2)o1)c1ccco1`, the inhibition was 13.2% (inactive).
With `CS(=O)(=O)c1cccc(-c2ccc3nncn3c2)c1` the figure was 5.2% (inactive).
With `CCOC(=O)c1c(-c2ccccc2)oc2cc(Br)c(O)c(C=O)c12` the figure was 68.5% (active); with `S=C(Nc1cccnc1)Nc1ccccn1`, -6.9% (inactive); with `Nc1nonc1-n1nnc(C(=O)N/N=C/C2CCCCC2)c1-c1ccccc1`, 3.7% (inactive).
For `Cc1ccc(C(=O)N2CCN(S(=O)(=O)N3CCOCC3)CC2)cc1` the value was 15.9% (inactive).
Consider `CC(Sc1nncn1C)C(=O)Nc1ccccc1-c1ccccc1` (stereo unspecified), for which the inhibition was -12.2% (inactive).
For `CC(C)c1ccc2c(c1)c(SC(C)(C)C)c(CC(C)(C)C(=O)O)n2Cc1ccc(Cl)cc1` the value was 63.4% (active); for `Cc1ccc(S(=O)(=O)NNC(=O)/C=C/c2cccc(F)c2)cc1`, -21.5% (inactive); for `Cc1ccc(C(=O)N/C(=C\c2cccs2)C(=O)NCCc2ccccn2)cc1C`, 5.1% (inactive).
For the compound `COc1ccc(/C=C/c2nnc(NC(=O)C(C)C)s2)cc1`, the inhibition is 17.7% (inactive).
As for `CN(C)C(=O)c1cccc(-c2cnc3sc(NCc4ccc5c(c4)OCO5)nn23)c1`, the inhibition was 82.2% (active).
With `CC(=O)Nc1ccc(SCC(=O)NC(=O)c2ccc(Cl)cc2)cc1` the figure was -19.2% (inactive); with `O=C(c1ccc(Cl)c(S(=O)(=O)N2CCCCCC2)c1)N1CCN(c2ccc(O)cc2)CC1`, 2.4% (inactive); with `COc1cc(C2CC(=O)Oc3cc(OC)c(OC)c(OC)c32)cc(OC)c1OC` (stereo unspecified), -6.8% (inactive).
As to `CC(=O)N(Cc1cc(=O)[nH]c2ccccc12)c1ccc(C)cc1C`, the inhibition was 10.4% (inactive).
Turning to `COc1ccc(CCNc2ncnc3nc[nH]c23)cc1OC`, the inhibition was 14.3% (inactive).
With `CCCCC(=O)Nc1c2c(nn1-c1ccc([N+](=O)[O-])cc1)CS(=O)(=O)C2` the figure was 5.8% (inactive); with `C#Cc1cc(N2CCN(C(=O)c3ccoc3)CC2)n2nc(-c3cccc(Cl)c3)cc2n1`, 64.7% (active); with `COc1ccc(N2CCN(S(=O)(=O)CCNC(=O)C34CC5CC(CC(C5)C3)C4)CC2)cc1`, -0.5% (inactive).
Take `Cc1ccc(NC(=O)Nc2cc(-c3ccccc3)nn2C)cc1Cl`: the inhibition was -3.9% (inactive).
Turning to `O=C(Nc1ccccc1)c1ccccc1Br`, the inhibition is -3.5% (inactive).
With `CN1CCN(c2ccc(NC(=O)c3cc(Cl)c4c(c3)OCCO4)cc2)CC1` the figure was -18.8% (inactive); with `CCn1c(SCC(=O)Nc2ccccc2F)nc2c(c1=O)SC(C)C2` (stereo unspecified), 6.5% (inactive); with `Cc1ccc(N(Cc2cc(=O)[nH]c3ccccc23)C(=O)CCl)cc1`, 63.4% (active).
As for `CCOC(=O)CSc1nnc(NC(=O)c2cccc(S(=O)(=O)N3CCCCC3)c2)s1`, the inhibition was 5.1% (inactive).
Take `COc1cc2c3c(c1)/C(=C1/SC(=S)NC1=O)C(=O)N3C(C)(C)C=C2C`: the inhibition is 50.7% (active).
For `NCCCCC(C(=O)O)N(C(=O)OCc1ccccc1)C(=O)OCc1ccccc1` (stereo unspecified) the value was 1.1% (inactive); for `CC(=O)NC(c1ccccc1)c1nc(-c2ccccc2C)cs1` (stereo unspecified), -32.5% (inactive); for `CC(C)c1nc(SCC(=O)NC(=O)NC(C)(C)C)n[nH]1`, -0.6% (inactive).
For `Cc1ccc(NC(=O)Nc2nnc(-c3ccncc3)s2)cc1`, the inhibition is 68% (active).
With `CC(C[N+](C)(C)C)OC(N)=O` (stereo unspecified), the inhibition is 3.2% (inactive).
With `CSc1nnc(NC(=O)c2nc(S(=O)(=O)Cc3ccc(C)cc3)ncc2Cl)s1` the figure was 104% (active).
With `O=C(Nn1c(-c2ccc(Cl)cc2)nc2ccccc2c1=O)c1cccnc1Cl`, the inhibition is 0.4% (inactive).
For `NC(=O)c1ncn([C@@H]2O[C@H](CNCc3cnc(N4CCOCC4)s3)[C@@H](O)[C@H]2O)n1` the value was -11.1% (inactive); for `COc1ccccc1CC(NC(C)=O)C(=O)NC1CCN(C(=O)Nc2ccccc2Cl)CC1` (stereo unspecified), 2.1% (inactive).
For `O=C(/C=C/c1ccc(Cl)c([N+](=O)[O-])c1)c1ccc(O)cc1` the value was 66.4% (active); for `Cc1ccc(C)c(Cn2nnc3c(=O)[nH]c(C(=O)Nc4ccc(F)cc4)nc32)c1`, 22.5% (inactive).
On to `Cc1noc(C)c1S(=O)(=O)Nc1cc(C(F)(F)F)ccc1N1CCOCC1`, for which the inhibition was 2.4% (inactive).
For `CCCCOc1ccc(C(=O)NCC(=O)OCC(=O)N2CCN(S(=O)(=O)c3ccc(C)cc3C)CC2)cc1`, the inhibition was -0.3% (inactive).
With `CNC[C@H]1Oc2c(NC(=O)C3CCCCC3)cccc2C(=O)N([C@H](C)CO)C[C@@H]1C` the figure was 12.4% (inactive).
With `Cc1nn(-c2ccccc2)c(C)c1/C=N/NC(=O)CSc1nc2ccccc2c(=O)n1-c1ccccc1` the figure was 23.3% (inactive).
For `Oc1c(Cl)cc(Cl)c(Cl)c1Cc1c(O)c(Cl)cc(Cl)c1Cl` the value was 65.4% (active); for `CC(C)n1cnc2c(Nc3cccc(Cl)c3)nc(N(CCO)CCCO)nc21`, 72.6% (active); for `COc1ccc(/C=C/C(=O)c2c(O)cc(OC)cc2OC)cc1`, -12.9% (inactive).
As to `Oc1ccc(Br)cc1/C=N/Nc1ccccn1`, the inhibition is 107% (active).
With `O=c1ccc2c(-c3ccccc3S(=O)(=O)O)c3ccc(O)c(O)c3oc-2c1O` the figure was 22% (inactive); with `COC(=O)C1=C(C)N(C)C(=O)NC1c1ccc([N+](=O)[O-])o1` (stereo unspecified), 1.5% (inactive); with `COc1cccc2sc(N(CCCN(C)C)C(=O)CCS(=O)(=O)c3ccccc3)nc12`, 88.4% (active).
For `CSc1ccc(CN2CCC2(C)C(=O)Nc2ccc(C)c(O)c2)cc1` (stereo unspecified), the inhibition is 0% (inactive).
With `COc1cc(OC)c(C(=O)NNC(=O)c2ccc(NS(=O)(=O)c3cccs3)cc2)cc1OC` the figure was 0.1% (inactive).
With `CCN1CCN(C(=O)N(Cc2ccc(Cl)cc2)S(=O)(=O)c2ccc(C)cc2)CC1` the figure was 3.2% (inactive).
For `O=C(Nc1ccc(F)c([N+](=O)[O-])c1)C1CCCO1` (stereo unspecified) the value was 4.8% (inactive).
Consider `Nc1nnc(C2CCCC2)s1`, for which the inhibition is 0% (inactive).
`CN1CCc2c(sc3c2c(NCc2ccco2)nc2nnnn23)C1`: the inhibition was -14.3% (inactive).
For the compound `CC(C)OC(=O)c1sc2nc3c(cc2c1N)C(=O)CCC3`, the inhibition is -15% (inactive).
With `Cc1cc(OC(=O)c2ccccc2Cl)ccc1N1C(=O)CCC1=O` the figure was -7.9% (inactive).
As to `CC[N+]1(CC)CC2=Cc3ccccc3CC2C1` (stereo unspecified), the inhibition was -4% (inactive).
